Bioassay records: PubChem, The Scripps Research Institute Molecular Screening Center
PAFAH1B3 inh = PAFAH1B3 enzyme inhibitors, primary screen, biochemical, fluorescence polarization, human | recombinant PAFAH1B3, FP-rhodamine probe | inhibition, % at 3.39 µM | 340,000 compounds, 0.28% hits;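 active = inhibition above the screen-wide average of all tested compounds plus 3 SD, cut at about 25% in these data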;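 note: 0% = enzyme with DMSO only and 100% = wells lacking PAFAH1B3 protein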
PAFAH1B2 FP inh = PAFAH1B2 enzyme inhibitors, primary screen, biochemical, fluorescence polarization, human; AID 492953, 2010; 340,000 compounds, 1.2% hits; Platelet-activating factor acetylhydrolase IB subunit alpha2 (Homo sapiens), P68402; inhibition, % at 3.39 µM; recombinant PAFAH1B2, FP-rhodamine activity probe;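 active = inhibition above the mean of all tested compounds plus 3 SD, cut at about 24% in these data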;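 note: 0% = enzyme with DMSO and 100% = wells lacking PAFAH1B2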
PAFAH2 inh = PAFAH2 enzyme inhibitors, primary screen, biochemical, fluorescence polarization, human; recombinant PAFAH2, FP-rhodamine activity probe; inhibition, % at 3.39 µM; 340,000 compounds, 0.99% hits;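 active = inhibition above the mean over all tested compounds plus 3 SD, cut at about 30% in these data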;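 note: inhibitors block probe labeling of enzyme so polarization drops; 0% = enzyme with DMSO and 100% = wells lacking PAFAH2 protein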
PP1 counter = PP1-alpha phosphatase inhibitors, primary screen, counter-screen for PP5 inhibitor project, biochemical, fluorescence, OMFP substrate, single point; Serine/threonine-protein phosphatase PP1-alpha catalytic subunit (Homo sapiens), P62136; purified PP1alpha; inhibition, % at 6.7 µM; 320,000 compounds, 0.9% hits;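 active = inhibition above the mean inhibition of all tested compounds plus 3 SD, computed separately for each screening campaign, cut at about 15% in these data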
pPAFAH inh = pPAFAH enzyme inhibitors, primary screen, biochemical, fluorescence polarization, human. 330,000 compounds, 1.5% hits. Platelet-activating factor acetylhydrolase (Homo sapiens), Q13093. inhibition, % at 3.39 µM. recombinant pPAFAH, FP-rhodamine probe fluorescence polarization;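 active = inhibition above the mean inhibition across the screen plus 3 SD, cut at about 25% in these data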;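 note: inhibitors block binding of the rhodamine activity-based probe so polarization drops; 0% = enzyme with DMSO and 100% = wells lacking pPAFAH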
PP5 primary = PP5 phosphatase inhibitors, primary screen, biochemical, fluorescence. Serine/threonine-protein phosphatase 5 (Homo sapiens), P53041. purified PP5c, OMFP substrate fluorescence. inhibition, % at 6.7 µM. 320,000 compounds, 0.18% hits. AID 1987, 2009;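 active = inhibition above the campaign's mean inhibition across all tested compounds plus 3 SD, cut at about 9.5% in these data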;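 note: 0% = DMSO only and 100% = 100 µM cantharidin control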
Target sequence (P53041 whole entry, looked up): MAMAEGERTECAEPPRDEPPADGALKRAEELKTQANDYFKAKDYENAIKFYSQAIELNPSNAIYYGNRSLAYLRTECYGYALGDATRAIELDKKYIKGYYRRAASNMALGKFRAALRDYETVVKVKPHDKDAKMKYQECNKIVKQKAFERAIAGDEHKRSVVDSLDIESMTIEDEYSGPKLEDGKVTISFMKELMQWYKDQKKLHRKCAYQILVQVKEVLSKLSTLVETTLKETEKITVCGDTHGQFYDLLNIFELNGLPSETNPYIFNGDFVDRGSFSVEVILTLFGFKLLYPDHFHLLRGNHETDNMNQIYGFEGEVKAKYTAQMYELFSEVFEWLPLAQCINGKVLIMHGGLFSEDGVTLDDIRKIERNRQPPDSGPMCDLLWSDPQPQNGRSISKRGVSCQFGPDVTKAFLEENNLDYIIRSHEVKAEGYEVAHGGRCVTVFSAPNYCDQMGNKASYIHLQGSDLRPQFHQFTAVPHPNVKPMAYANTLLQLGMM
Starred values were filed as active, the others as inactive; nt = no result shown. Only some compounds are listed: those with a hit (about 3.4% of all), similar ones and a draw of the others.

SMILES | PAFAH1B3 inh | PAFAH1B2 FP inh | PAFAH2 inh | PP1 counter | pPAFAH inh | PP5 primary
O=C(COC(=O)c1cccc(S(=O)(=O)N2CCCC2)c1)Nc1ccccc1Cl | 3 | -1 | 29 | nt | nt | nt
Cc1cc(N2C(=O)C(O)=C(C(=O)c3ccco3)C2c2ccc([N+](=O)[O-])cc2)no1 (stereo not drawn) | 8 | 4 | 5 | 4 | 4 | 3
CCN(CC)c1ccc(/C=C(\C#N)C(=O)c2ccc(Br)cc2)cc1 | 41* | 55* | 81* | -5 | -4 | -6
Cc1ccc(C)c(NC(=O)C2CCCN(S(=O)(=O)c3c(C)noc3/C=C/N(C)C)C2)c1 (stereo not drawn) | 7 | 3 | 0 | 2 | -1 | 4
CN(Cc1ccccc1)C(=O)CSc1cc(=O)n(C)c2ccccc12 | 3 | -3 | 7 | -1 | 29* | 1
O=C1C=CC2=C3c4cc(O)c(O)cc4CC3(O)COC2=C1O (stereo not drawn) | 36* | 19 | 85* | nt | nt | nt
CCCCN1C(=O)C(=O)N(CC(=O)Nc2sc(CC)cc2C(=O)OCC)C1=O | 3 | 6 | -2 | -3 | 33* | 0
COc1cc2[nH]c(=O)n(CCCCCC(=O)N3CCN(c4ccccn4)CC3)c(=O)c2cc1OC | 8 | -1 | -3 | 8 | 7 | -1
CC(C)=CCc1cc(-c2oc3cc(O)cc(O)c3c(=O)c2O)ccc1O | 26* | 13 | -8 | 0 | 34* | 4
O=S(=O)(c1ccc(Cl)cc1)N1CCC2(CC1)CO2 | 11 | 28* | -6 | -3 | -2 | 3
Cc1nc2c(C(=O)NCCC(C)C)c[nH]n2c(=O)c1Cl | 2 | 4 | 9 | 3 | 12 | -1
COc1ccc(Cc2nnc(NC(=O)c3cccc(C)c3)s2)cc1 | 3 | 3 | 3 | -3 | -2 | -1
Cc1cc(=O)[nH]c(SCc2ccc(Cl)cc2Cl)n1 | -3 | 29* | 22 | 0 | 9 | 1
Cc1cc(C)n(CCCNC(=O)CN(C)S(=O)(=O)c2ccc(Cl)cc2)n1 | 4 | 3 | -1 | -2 | -6 | -1
CCC(C)NC(=O)CCc1nnc2ccc(N3CCC(C)CC3)nn12 (stereo not drawn) | 0 | 4 | -3 | -3 | 2 | 1
CC(C)CN=c1cc(-c2ccccc2)oc2ccc(Cl)cc12 | 3 | 1 | 0 | 17* | 11 | 2
O=C(/C=N/O)Nc1ccc2sc3ccccc3c2c1 | 62* | 42* | 47* | 4 | 33* | 0
Cc1nc2ccc(S(=O)(=O)NCC(=O)NCCc3ccc(Cl)cc3)cc2s1 | 5 | 25* | 10 | -2 | 6 | 0
O=C(O)c1cccc(Cn2c(Cl)c(/C=N/Nc3ccccc3)sc2=O)c1 | 10 | -1 | 13 | 5 | 27* | 2
O=C(N/N=C/c1ccncc1)c1cc2ccccc2cc1O | 4 | 4 | 5 | nt | nt | nt
CC(=O)OCc1c(C(F)(F)F)nn(C)c1SCc1ccc(Cl)cc1 | 3 | 30* | 2 | 2 | 2 | 2
O=C(NNc1ccc(F)cc1F)c1c(F)cccc1Cl | 5 | 1 | 0 | -6 | -1 | 1
O=C(COC(=O)/C=C/c1ccc(F)cc1)Nc1ccc(S(=O)(=O)N2CCOCC2)cc1 | 4 | 2 | 4 | nt | 3 | nt
Cc1ccc(N/N=C(\C#N)C(=O)c2ccsc2)cc1 | 5 | 4 | 8 | -1 | 10 | -1
COc1ccc(NC(=O)CSc2cc(C(=O)c3nccn3C)c3ccccc3n2)cc1 | -3 | 6 | 9 | -4 | 4 | 4
SMILES | PAFAH1B3 inh | PAFAH1B2 FP inh | PAFAH2 inh | PP1 counter | pPAFAH inh | PP5 primary
O=C(O)CSc1cc(NS(=O)(=O)c2ccc(Br)cc2)c2ccccc2c1O | 63* | 52* | 42* | 4 | 16 | 2
COc1ccc(CNC(=O)COc2ccc(S(=O)(=O)N3CCOCC3)cc2)cc1 | 2 | 3 | 2 | -1 | 7 | -1
S=C1Cc2ccccc2N1 | 29* | 18 | 41* | nt | nt | nt
Cc1ccc(C)c(NC(=O)COC(=O)c2ccc(S(=O)(=O)N3CCCCC3)cc2)c1 | 5 | 1 | 2 | 1 | -5 | 2
CC1=NN(c2ccccc2)C(=O)/C1=C/c1cccs1 | 12 | 6 | 5 | -1 | 7 | 3
COc1ccc(CNC(=O)C23CC4CC(CC(Br)(C4)C2)C3)cc1 | 2 | 26* | -8 | 1 | -1 | 1
Cc1ccc(S(=O)(=O)N2[C@@H](c3ccc(Br)cc3)C(C(=O)O)=CC[C@H]2c2ccc3c(c2)OCO3)cc1 | 7 | 72* | -2 | nt | 7 | nt
CSc1ccc(CN(C)C(=O)c2ccc(S(=O)(=O)Nc3ccccc3)cc2)cc1 | -6 | 4 | 3 | 3 | 32* | 1
Cc1cccc2c1N(CCCOc1ccccc1)C(=O)C2=O | -1 | -1 | 7 | 17* | 7 | 2
C#CCOCCOCCOCCNc1nc(N2CCN(C(=O)CCCCCCCCCCNC(=O)[C@H](CCCCN)n3cc(C[C@@H](C)CC)nn3)CC2)nc(N2CCN(C(=O)CCCCCCCCCCNC(=O)[C@H](CCCCN)n3cc(C[C@@H](C)CC)nn3)CC2)n1 | -4 | -2 | 2 | 55* | -5 | 2
O=C(Cc1csc(-c2ccccc2)n1)NCc1ccccc1F | nt | nt | nt | 2 | -5 | 1
CC12CCC(C1)C(C)(C)C2NS(=O)(=O)c1ccc(F)cc1 (stereo not drawn) | 5 | 26* | 4 | -2 | -2 | 5
N#CCC(=O)c1ccccc1Oc1ccc(Cl)cc1 | 3 | 6 | -7 | 4 | 25* | 2
N#Cc1c(NC(=O)Cn2cnc3ccccc3c2=O)oc(-c2ccccc2)c1-c1ccccc1 | 6 | 29* | 2 | 8 | 16 | 1
Cc1ccc(C(=O)N/C(=C/c2ccco2)C(=O)NCc2ccco2)cc1 | 7 | 2 | 6 | 0 | 7 | -2
O=C(COc1ccccc1[N+](=O)[O-])N/N=C/C=C/c1ccco1 | 10 | 2 | 10 | -1 | 5 | 4
C[C@H](CO)N1C[C@H](C)[C@@H](CN(C)C(=O)Nc2ccc(C(F)(F)F)cc2)Oc2c(NC(=O)Nc3ccc4c(c3)OCO4)cccc2C1=O | 13 | 61* | -17 | nt | 8 | nt
Fc1ccc(-c2c[nH]c(=S)n2Cc2ccccc2)cc1 | 8 | 27* | 4 | -3 | -1 | 0
